Test results taken from the supplement of paper PMC9588786.
± gives the standard deviation of the averaged measurements.

Tested on: HT-1080
Test: relative cell viability with RSL3 co-treatment (fraction of control); higher = stronger protection from RSL3-induced ferroptosis (higher viability)
Settings: 10 µM
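Also: viability read as CCK-8 absorbance at 450 nm in cells co-exposed to the GPX4 inhibitor RSL3, relative to a 0.01% DMSO vehicle control.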

| SMILES | relative cell viability |
| --- | --- |
| Cc1cn(-c2cc(NC(=O)c3ccc(C)c(Nc4nccc(-c5cccnc5)n4)c3)cc(C(F)(F)F)c2)cn1 [Nilotinib (AMN-107)] | 0.507 ± 0.021 |
| Cc1[nH]c(/C=C2\C(=O)Nc3ccccc32)c(C)c1CCC(=O)O [Orantinib (TSU-68, SU6668)] | 0.903 ± 0.057 |
| O=C(NCCCNc1nc(Nc2cccc(NC(=O)N3CCCC3)c2)ncc1I)c1cccs1 | 0.657 ± 0.011 |
| CNCc1ccc(-c2cc(-c3nc(-c4ccc(S(=O)(=O)C(C)C)cc4)cnc3N)on2)cc1 | 0.47 ± 0.026 |
| CCn1c(N)c(C(=O)NC)c(=O)c2ccc(C#CC(C)(O)COC)nc21 (stereo not drawn) | 0.89 ± 0.16 |
| COc1cc(N2CCC(N)CC2)ccc1Nc1ncc(Cl)c(-c2c[nH]c3ccccc23)n1 | 0.24 ± 0.062 |
| CN(C)C/C=C/C(=O)Nc1cc2c(Nc3ccc(F)c(Cl)c3)ncnc2cc1O[C@H]1CCOC1 [Afatinib (BIBW2992)] | 0.72 ± 0.061 |
| Cc1c[nH]c2nc(Nc3ccc(N4CCN(C)CC4)c(F)c3)nc(-c3cccc(CC#N)c3)c12 | 0.123 ± 0.1 |
| Cc1ccc(C(=O)Nc2ccc(CN3CCN(C)CC3)c(C(F)(F)F)c2)cc1C#Cc1cnc2[nH]ncc2c1 [GZD824 Dimesylate] | 0.553 ± 0.031 |
| COc1cc2ncnc(Nc3cccc(Cl)c3F)c2cc1OC(=O)N1CCN(C)C[C@H]1C | 0.617 ± 0.025 |
| Cc1cc(C(=O)NOCCO)c(Nc2ccc(I)cc2F)n(C)c1=O | 0.793 ± 0.16 |
| O=C(O)c1ccc(Nc2ncc3c(n2)-c2ccc(Cl)cc2C(c2c(F)cccc2F)=NC3)cc1 | 0.433 ± 0.045 |
| CC(C)(C)c1nc(-c2cccc(NS(=O)(=O)c3c(F)cccc3F)c2F)c(-c2ccnc(N)n2)s1 | 0.577 ± 0.11 |
| Cc1ccc(C(=O)Nc2cccc(C(F)(F)F)c2)cc1Nc1nc(-c2cccnc2)nc2c1cnn2C | 0.473 ± 0.23 |
| CNC(=O)c1ccc(C)c(-n2c(C)cc(OCc3ccc(F)cc3F)c(Br)c2=O)c1 | 0.747 ± 0.067 |
| Cc1[nH]c(/C=C2\C(=O)Nc3ccc(S(=O)(=O)Cc4c(Cl)cccc4Cl)cc32)c(C)c1C(=O)N1CCC[C@@H]1CN1CCCC1 | 0.19 ± 0.046 |
| CC(C)(CCCCCC(O)CCCCCC(C)(C)C(=O)O)C(=O)O | 0.843 ± 0.078 |
| CCN(CC)CCCC(C)Nc1nc(C)cc(Nc2ccc3nc(C)cc(N)c3c2)n1 (stereo not drawn) | 0.583 ± 0.15 |
| C=CC(=O)Nc1cccc(Oc2nc(Nc3ccc(N4CCN(C)CC4)cc3)nc3ccsc23)c1 | 0.55 ± 0.082 |

| SMILES | relative cell viability |
| --- | --- |
| N#Cc1ccc2[nH]c(O)c(-c3ccc(CN4CCOCC4)cn3)c2c1 | 0.75 ± 0.046 |
| CC(C)(C)c1cc(/C=C(\C#N)C(N)=S)cc(C(C)(C)C)c1O [Tyrphostin AG 879] | 0.69 ± 0.017 |
| CCNC(=O)Nc1ccc(-c2nc3c(c(N4CCOC[C@@H]4C)n2)CCN(C2COC2)C3)cc1 | 0.503 ± 0.2 |
| C=CC(=O)Nc1ccc2ncnc(Nc3ccc(OCc4cccc(F)c4)c(Cl)c3)c2c1 | 1.01 ± 0.01 |
| CCOc1cc2ncc(C#N)c(Nc3ccc(F)c(Cl)c3)c2cc1NC(=O)/C=C/CN(C)C [Pelitinib (EKB-569)] | 0.247 ± 0.081 |
| CCc1nc(-c2cccc(C)c2)c(-c2ccnc(NC(=O)c3ccccc3)c2)s1 | 0.783 ± 0.1 |
| CCC(=O)Nc1cccc(Oc2nc(Nc3ccc(N4CCN(C)CC4)cc3OC)ncc2Cl)c1 | 0.803 ± 0.097 |
| COc1cc2ncnc(Nc3ccc(O)c(Br)c3)c2cc1OC | 0.8167 ± 0.0058 |
| C[S+]([O-])c1ccc(-c2nc(-c3ccc(F)cc3)c(-c3ccncc3)[nH]2)cc1 (stereo not drawn) | 0.603 ± 0.032 |
| O=c1cc(-c2cccc3c2Sc2ccccc2S3)oc(N2CCOCC2)c1 | 0.57 ± 0.21 |
| C[C@H](Nc1ncnc2nc[nH]c12)c1cc2cccc(Cl)c2c(=O)n1-c1ccccc1 [Duvelisib (IPI-145, INK1197)] | 0.717 ± 0.025 |
| C=CC(=O)Nc1cc(Nc2nccc(-c3cn(C)c4ccccc34)n2)c(OC)cc1N(C)CCN(C)C [Osimertinib (AZD9291)] | 0.403 ± 0.068 |
| NC(=O)c1ncn([C@@H]2O[C@H](CO)[C@@H](O)[C@H]2O)c1N [AICAR (Acadesine)] | 1.03 ± 0.011 |
| CC[C@@H]1C(=O)N(C)c2cnc(Nc3ccc(C(=O)N[C@H]4CC[C@H](N5CCN(CC6CC6)CC5)CC4)cc3OC)nc2N1C(C)C [Volasertib (BI 6727)] | 0.397 ± 0.15 |
| Cc1ccc(S(=O)(=O)/C=C/C#N)cc1 | 0.463 ± 0.042 |
| Cc1cc(N2CCOCC2)cc2[nH]c(-c3c(NC[C@@H](O)c4cccc(Cl)c4)cc[nH]c3=O)nc12 | 0.987 ± 0.15 |
| CN1CCC(CNc2ccc3ncc(-c4cccc(OC(F)(F)F)c4)n3n2)CC1 [SGI-1776 free base] | 0.507 ± 0.16 |
| C[C@@H]1COCCN1c1cc(C2([S@](C)(=N)=O)CC2)nc(-c2cc[nH]c3nccc2-3)n1 | 0.777 ± 0.06 |
| COc1cc2nccc(Oc3ccc(NC(=O)Nc4cc(C)on4)c(Cl)c3)c2cc1OC [Tivozanib (AV-951)] | 0.23 ± 0.11 |
